# Values without a mark were called inactive. Records with an inconclusive call do not appear. A call without a number means that no potency is given here. Calls of active or inactive are those of the source. Unless noted, calls come from the whole dose curve; as a rule, active = well fitted curve in the direction sought with a large enough effect; inconclusive = small, poorly fitted or top-dose-only effect, or another doubt; inactive = no such curve, though single readings can be large; an effect the other way counts as inactive or inconclusive.
# Key:
# [1] = biological target: Cytochrome P450 1A2 (Homo sapiens) (UniProt P05177); assay: p450-cyp1a2 (AID 410; calls by dose curve; note: potency is the fitted concentration of half-maximal effect)
# In short: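 Luminescent readout of luciferin formed from Luciferin-ME by human CYP1A2; data normalized against complete inhibition by 57 uM furafylline. Enzyme 20nM, substrate 100uM at Km, 100mM KPO4 buffer, 60 min reaction at room temperature.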
# [2] = biological target: Glucocorticoid receptor (Homo sapiens) (UniProt P04150); assay: GR-EFC Redistribution (AID 451; calls by dose curve; note: potency is the fitted concentration of half-maximal effect); settings: CHO-K1 GR-EFC translocation, beta-gal luminescence, 2 h
# In short: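 Translocation of GR-ED fusion to nuclear EA restores b-gal, read by luminescence after 1 h room-temperature detection. Engineered CHO-K1 biosensor cells, 1,000/well, exposed 2 h at 37 C to titrations up to 46 uM final.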
# [3] = biological target: 3',5'-cyclic-AMP phosphodiesterase 4B (Homo sapiens) (UniProt Q07343); assay: qHTS Assay for Inhibitors of PDE-IV (AID 607; active = well fitted activation curve with a large enough effect in the main read-out, with a control signal flat, not every such curve was filed as active)
# In short: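 The readout is membrane depolarisation from a cAMP-sensing CNG channel, detected with a potential dye at ex 535/em 590. Cells were HEK293-derived (endogenous PDE-IV) at 1000 cells/well, titrated up to 22.9 uM final.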
# [4] = biological target: Cytochrome P450 2C9 (Homo sapiens) (UniProt P11712); assay: qHTS Assay for Inhibitors and Substrates of Cytochrome P450 2C9 (AID 883); note: nearly all actives have a fitted effect of over 60% in size; note: potency is the fitted concentration of half-maximal effect
# In short: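 Turnover of Luciferin-H (100uM, KM) by 10nM human CYP2C9 was measured over 60 min at 37C with NADPH regeneration; inhibitors and some substrates reduce luminescence. Data normalized to sulphaphenazole 57uM.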
# [5] = biological target: Cytochrome P450 2D6 (Homo sapiens) (UniProt P10635); assay: qHTS Assay for Inhibitors and Substrates of Cytochrome P450 2D6 (AID 891);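 note: luciferin methyl ether substrate demethylated by CYP2D6 with NADPH regeneration; nearly all actives have a fitted effect of over 60% in size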
# In short: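 Human CYP2D6 (5 nM) with 30 uM Luciferin-ME EGE (at Km) in 100 mM KPO4, compound preincubated 10 min, then NADPH regeneration system for 60 min at room temperature. Luciferin read by luminescence; normalized to 1.43 uM quinidine.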
# [6] = biological target: Cytochrome P450 2C19 (Homo sapiens) (UniProt P33261); assay: qHTS Assay for Inhibitors and Substrates of Cytochrome P450 2C19 (AID 899); note: nearly all actives have a fitted effect of over 60% in size; note: potency is the fitted concentration of half-maximal effect
# In short: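 Reactions contain 5nM enzyme, 10uM Luciferin-H EGE (KM) and 50mM KPO4; compound preincubates 10 min at 37C, NADPH regeneration starts turnover for 60 min. Luminescence after detection reagent gives activity.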
# [7] = biological target: Mitogen-activated protein kinase 10 (Mus musculus) (UniProt Q61831); assay: JNK3 AlphaScreen Assay (AID 530; active = well fitted curve in either direction with a large enough effect, not every such curve was filed as active;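 note: kinase came from lysate of stimulated human HepG2 cells; signal reports phosphorylation of biotinylated GST-cJun 1-79 at Ser73 with 10 µM ATP; series mostly up to about 57 µM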)
# In short: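 Compound titrations were preincubated 15 minutes at room temperature with substrate, antibody and pre-activated JNK3-containing HepG2 lysate. Reactions were started with 10 uM ATP and stopped with EDTA-containing bead buffer for AlphaScreen detection.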
# [8] = biological target: Cytochrome P450 3A4 (Homo sapiens) (UniProt P08684); assay: qHTS Assay for Activators of Cytochrome P450 3A4 (AID 885); note: nearly all actives have a fitted effect of over 65% in size
# In short: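 Steps: enzyme/substrate mix dispensed; compound added, 10 min RT; NADPH regeneration solution added, 60 min RT; luciferin detection buffer stops reaction; 20 min later luminescence measured.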
# [9] = biological target: Tyrosyl-DNA phosphodiesterase 1 (Homo sapiens) (UniProt Q9NUW8); assay: Confirmation Assay for Inhibitors of Tyrosyl-DNA Phosphodiesterase (TDP1) (AID 489007); settings: recombinant human TDP1 enzymatic activity, dose-response; note: potency is the fitted concentration of half-maximal effect; nearly all actives have a fitted effect of over 40% in size
# In short: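 Tdp1 1 nM + cpd, 15 min RT; add biotin/phosphotyrosine-FITC oligo 15 nM, 5 min RT; add AS donor/acceptor beads 10 ug/ml, 10 min RT; read AlphaScreen. No-enzyme wells = max signal.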
# Chain of 3',5'-cyclic-AMP phosphodiesterase 4B (Homo sapiens) (Q07343 whole entry, looked up): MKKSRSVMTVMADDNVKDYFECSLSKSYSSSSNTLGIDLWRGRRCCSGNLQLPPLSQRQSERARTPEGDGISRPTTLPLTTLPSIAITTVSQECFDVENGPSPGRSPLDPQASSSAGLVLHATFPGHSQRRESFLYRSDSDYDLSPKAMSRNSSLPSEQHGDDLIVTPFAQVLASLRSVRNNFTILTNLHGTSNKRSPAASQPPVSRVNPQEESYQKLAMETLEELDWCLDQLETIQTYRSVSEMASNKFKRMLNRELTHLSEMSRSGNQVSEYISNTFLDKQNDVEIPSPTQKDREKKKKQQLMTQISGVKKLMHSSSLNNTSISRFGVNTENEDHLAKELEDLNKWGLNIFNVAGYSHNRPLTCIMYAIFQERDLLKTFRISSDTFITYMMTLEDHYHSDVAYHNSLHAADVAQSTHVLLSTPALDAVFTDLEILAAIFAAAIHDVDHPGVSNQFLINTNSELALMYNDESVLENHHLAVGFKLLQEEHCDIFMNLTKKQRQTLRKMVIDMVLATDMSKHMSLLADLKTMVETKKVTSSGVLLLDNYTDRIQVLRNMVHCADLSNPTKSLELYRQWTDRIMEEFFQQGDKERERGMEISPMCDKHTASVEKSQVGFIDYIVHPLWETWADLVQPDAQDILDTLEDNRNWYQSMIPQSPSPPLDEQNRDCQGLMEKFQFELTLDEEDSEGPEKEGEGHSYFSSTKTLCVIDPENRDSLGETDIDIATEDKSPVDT
# Chain of Cytochrome P450 2C9 (Homo sapiens) (P11712 whole entry, looked up): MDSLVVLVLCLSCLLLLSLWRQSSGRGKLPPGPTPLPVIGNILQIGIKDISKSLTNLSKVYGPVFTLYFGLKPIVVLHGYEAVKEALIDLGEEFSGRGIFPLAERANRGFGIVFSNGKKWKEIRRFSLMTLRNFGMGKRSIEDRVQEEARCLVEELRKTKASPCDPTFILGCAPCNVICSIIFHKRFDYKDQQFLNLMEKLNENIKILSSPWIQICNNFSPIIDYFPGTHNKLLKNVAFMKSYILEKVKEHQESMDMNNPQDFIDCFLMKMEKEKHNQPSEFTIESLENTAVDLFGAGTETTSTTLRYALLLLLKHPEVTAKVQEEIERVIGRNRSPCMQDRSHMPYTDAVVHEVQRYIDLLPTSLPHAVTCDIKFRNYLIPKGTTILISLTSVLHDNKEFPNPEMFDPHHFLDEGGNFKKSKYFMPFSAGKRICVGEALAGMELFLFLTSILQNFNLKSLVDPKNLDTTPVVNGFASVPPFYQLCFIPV
# Chain of Glucocorticoid receptor (Homo sapiens) (P04150 whole entry, looked up, the tested form may be a part): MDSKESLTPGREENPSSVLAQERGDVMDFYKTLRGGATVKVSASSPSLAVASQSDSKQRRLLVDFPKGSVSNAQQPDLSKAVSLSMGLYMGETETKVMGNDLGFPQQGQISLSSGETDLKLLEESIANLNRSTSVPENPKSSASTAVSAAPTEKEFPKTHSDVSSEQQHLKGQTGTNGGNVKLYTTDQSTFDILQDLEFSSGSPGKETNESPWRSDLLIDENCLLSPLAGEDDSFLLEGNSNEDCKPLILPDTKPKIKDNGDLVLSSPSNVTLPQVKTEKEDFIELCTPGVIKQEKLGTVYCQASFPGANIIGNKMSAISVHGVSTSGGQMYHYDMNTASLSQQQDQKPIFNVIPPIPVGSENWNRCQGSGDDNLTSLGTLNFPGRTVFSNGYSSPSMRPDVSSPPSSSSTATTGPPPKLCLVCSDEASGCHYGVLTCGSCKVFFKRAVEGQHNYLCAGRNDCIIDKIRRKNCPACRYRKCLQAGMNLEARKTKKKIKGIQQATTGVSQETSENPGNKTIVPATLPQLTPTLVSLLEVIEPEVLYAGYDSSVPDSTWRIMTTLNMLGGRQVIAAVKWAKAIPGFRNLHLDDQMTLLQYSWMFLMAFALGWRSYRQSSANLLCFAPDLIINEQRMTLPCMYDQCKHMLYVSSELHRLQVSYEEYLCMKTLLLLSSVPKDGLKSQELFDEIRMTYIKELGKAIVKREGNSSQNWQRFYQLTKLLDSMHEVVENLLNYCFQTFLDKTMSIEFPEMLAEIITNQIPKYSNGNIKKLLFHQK
# Chain of Cytochrome P450 2D6 (Homo sapiens) (P10635 whole entry, looked up): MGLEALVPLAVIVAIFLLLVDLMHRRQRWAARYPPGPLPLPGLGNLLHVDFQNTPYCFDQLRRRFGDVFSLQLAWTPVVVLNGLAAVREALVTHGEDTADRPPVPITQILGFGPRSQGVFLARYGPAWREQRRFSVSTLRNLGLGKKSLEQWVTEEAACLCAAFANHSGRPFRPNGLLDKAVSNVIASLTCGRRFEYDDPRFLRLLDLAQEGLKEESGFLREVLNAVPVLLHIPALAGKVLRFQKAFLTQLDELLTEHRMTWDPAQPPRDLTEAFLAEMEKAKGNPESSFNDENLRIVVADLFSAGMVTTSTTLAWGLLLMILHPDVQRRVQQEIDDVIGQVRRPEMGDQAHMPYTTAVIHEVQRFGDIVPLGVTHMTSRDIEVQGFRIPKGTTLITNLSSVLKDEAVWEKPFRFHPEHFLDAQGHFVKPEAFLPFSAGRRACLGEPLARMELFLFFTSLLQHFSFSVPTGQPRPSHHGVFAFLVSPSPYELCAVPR
# Chain of Cytochrome P450 1A2 (Homo sapiens) (P05177 whole entry, looked up): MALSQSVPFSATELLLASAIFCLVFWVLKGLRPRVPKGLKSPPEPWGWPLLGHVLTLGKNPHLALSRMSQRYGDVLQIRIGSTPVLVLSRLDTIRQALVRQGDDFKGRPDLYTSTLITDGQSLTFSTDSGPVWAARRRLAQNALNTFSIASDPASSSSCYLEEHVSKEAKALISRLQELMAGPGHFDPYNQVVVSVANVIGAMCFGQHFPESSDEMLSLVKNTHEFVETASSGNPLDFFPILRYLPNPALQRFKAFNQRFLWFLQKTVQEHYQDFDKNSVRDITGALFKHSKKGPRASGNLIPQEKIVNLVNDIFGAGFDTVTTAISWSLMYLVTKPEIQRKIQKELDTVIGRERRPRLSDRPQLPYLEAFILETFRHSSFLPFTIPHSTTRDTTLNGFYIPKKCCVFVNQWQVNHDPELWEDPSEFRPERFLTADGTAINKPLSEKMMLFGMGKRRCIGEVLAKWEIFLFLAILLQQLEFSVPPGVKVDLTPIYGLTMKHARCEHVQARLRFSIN
# Chain of Cytochrome P450 2C19 (Homo sapiens) (P33261 whole entry, looked up): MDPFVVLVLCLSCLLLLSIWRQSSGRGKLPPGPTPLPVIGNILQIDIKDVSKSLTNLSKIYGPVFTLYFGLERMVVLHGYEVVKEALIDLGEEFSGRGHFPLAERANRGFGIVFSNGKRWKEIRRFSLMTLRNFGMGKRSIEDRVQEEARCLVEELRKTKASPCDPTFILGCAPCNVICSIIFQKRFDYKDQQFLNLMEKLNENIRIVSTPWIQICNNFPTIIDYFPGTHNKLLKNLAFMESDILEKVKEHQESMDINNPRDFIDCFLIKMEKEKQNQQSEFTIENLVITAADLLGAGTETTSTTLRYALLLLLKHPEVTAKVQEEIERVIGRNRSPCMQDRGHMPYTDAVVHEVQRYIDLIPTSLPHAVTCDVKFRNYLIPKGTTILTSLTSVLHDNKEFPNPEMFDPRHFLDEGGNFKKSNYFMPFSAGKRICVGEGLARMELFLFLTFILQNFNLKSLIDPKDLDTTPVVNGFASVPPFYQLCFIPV
# Chain of Cytochrome P450 3A4 (Homo sapiens) (P08684 whole entry, looked up): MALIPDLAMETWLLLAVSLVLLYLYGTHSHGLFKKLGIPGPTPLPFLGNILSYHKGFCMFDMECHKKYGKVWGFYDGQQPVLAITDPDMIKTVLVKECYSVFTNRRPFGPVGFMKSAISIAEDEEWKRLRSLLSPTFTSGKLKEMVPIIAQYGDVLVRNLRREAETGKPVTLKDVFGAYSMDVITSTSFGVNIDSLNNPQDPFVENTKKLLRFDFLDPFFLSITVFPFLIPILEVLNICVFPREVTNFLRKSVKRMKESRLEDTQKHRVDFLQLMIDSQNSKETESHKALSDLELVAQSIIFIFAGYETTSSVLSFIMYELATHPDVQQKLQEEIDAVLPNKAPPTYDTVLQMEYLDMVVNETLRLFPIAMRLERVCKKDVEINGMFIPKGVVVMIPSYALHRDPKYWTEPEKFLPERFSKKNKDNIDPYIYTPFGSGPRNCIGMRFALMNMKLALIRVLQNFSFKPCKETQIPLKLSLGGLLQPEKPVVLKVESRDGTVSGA
# Chain of Tyrosyl-DNA phosphodiesterase 1 (Homo sapiens) (Q9NUW8 whole entry, looked up): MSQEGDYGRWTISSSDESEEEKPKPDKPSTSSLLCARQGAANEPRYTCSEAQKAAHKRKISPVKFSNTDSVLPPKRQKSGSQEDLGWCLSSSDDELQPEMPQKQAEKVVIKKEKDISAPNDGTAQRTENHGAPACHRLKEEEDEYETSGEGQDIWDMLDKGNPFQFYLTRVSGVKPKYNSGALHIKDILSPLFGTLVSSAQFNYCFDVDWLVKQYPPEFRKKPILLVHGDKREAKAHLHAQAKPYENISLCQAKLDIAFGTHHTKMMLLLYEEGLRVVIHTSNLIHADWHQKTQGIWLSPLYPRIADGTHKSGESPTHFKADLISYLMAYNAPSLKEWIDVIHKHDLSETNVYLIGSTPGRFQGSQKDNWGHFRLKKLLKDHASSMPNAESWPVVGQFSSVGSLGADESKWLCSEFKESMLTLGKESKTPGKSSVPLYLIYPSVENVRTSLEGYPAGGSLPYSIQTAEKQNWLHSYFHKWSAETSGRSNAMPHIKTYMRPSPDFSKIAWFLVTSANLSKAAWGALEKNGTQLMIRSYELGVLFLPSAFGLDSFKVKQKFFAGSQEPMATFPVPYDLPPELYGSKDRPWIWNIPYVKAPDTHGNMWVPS
SMILES,Potency [1],Potency [2] [µM],Potency [3],Potency [4],Potency [5],Potency [6],Potency [7],Potency [8],Potency [9]
CC(C)[C@@H](CC(=O)N[C@@H]1CCCC[C@H]1C(=O)N[C@H](CC(=O)N[C@@H](CCC(=O)O)CC(=O)O)Cc1c[nH]c2ccccc12)NC(=O)C[C@H](Cc1ccccc1)NC(=O)[C@@H]1CCCC[C@H]1N,inactive,> 46,inactive,inactive,inactive,inactive,,,
CC(C)C[C@@H](CC(=O)N[C@H](CC(=O)N[C@@H]1CCNC[C@H]1C(=O)N[C@H](CC(=O)N[C@@H](CCC(=O)O)CC(=O)O)Cc1ccccc1)C(C)C)NC(=O)[C@@H]1CCCC[C@H]1N,inactive,> 46,inactive,,inactive,,inactive,,
CCCCC#Cc1ccccc1CC(=O)Nc1ccccc1,2.51 µM (active),,,2.51 µM (active),,0.794 µM (active),inactive,inactive,31.6 µM (active)
CC(C)[C@@H](CC(=O)N[C@@H]1CCCC[C@H]1C(=O)N[C@H](CC(=O)N[C@@H](CCC(=O)O)CC(=O)O)Cc1c[nH]c2ccccc12)NC(=O)C[C@H](CO)NC(=O)[C@@H]1CNCC[C@H]1N,inactive,> 46,inactive,,inactive,inactive,,,
CC(C)C[C@@H](CC(=O)N[C@@H](CCC(=O)O)CC(=O)O)NC(=O)[C@@H]1CNCC[C@H]1NC(=O)C[C@@H](NC(=O)C[C@H](Cc1ccccc1)NC(=O)[C@@H]1CCCC[C@H]1N)C(C)C,31.6 µM (active),> 46,inactive,inactive,inactive,inactive,,,
NCCC[C@@H](CC(=O)N[C@@H]1CCNC[C@H]1C(=O)N[C@H](CC(=O)N[C@@H](CCC(=O)O)CC(=O)O)Cc1c[nH]c2ccccc12)NC(=O)C[C@H](CO)NC(=O)[C@@H]1CNCC[C@H]1N,inactive,> 46,inactive,,inactive,inactive,inactive,,
CCC/C=C(\CCC)C(NC(=O)c1ccccc1)c1ccccc1 (configuration not stated),10 µM (active),,,,,,inactive,,
COc1cc(/C=C\C(=O)N2CCCCC2=O)cc(OC)c1OC,0.1 µM (active),> 46,,inactive,inactive,inactive,,,
CC(C)C[C@@H](CC(=O)N[C@@H](CCC(=O)O)CC(=O)O)NC(=O)[C@@H]1CCCC[C@H]1NC(=O)C[C@H](CCCN)NC(=O)C[C@H](Cc1c[nH]c2ccccc12)NC(=O)[C@@H]1CNCC[C@H]1N,inactive,> 46,,inactive,inactive,inactive,inactive,,
NCCC[C@@H](CC(=O)N[C@@H]1CCNC[C@H]1C(=O)N[C@H](CC(=O)N[C@@H](CCC(=O)O)CC(=O)O)Cc1c[nH]c2ccccc12)NC(=O)C[C@H](Cc1c[nH]c2ccccc12)NC(=O)[C@@H]1CNCC[C@H]1N,inactive,> 46,inactive,,,inactive,,,
CC(C)C[C@@H](CC(=O)N[C@@H](CCCN)CC(=O)N[C@@H]1CCCC[C@H]1C(=O)N[C@H](CC(=O)N[C@@H](CCC(=O)O)CC(=O)O)Cc1ccccc1)NC(=O)[C@@H]1CNCC[C@H]1N,25.1 µM (active),> 46,inactive,inactive,inactive,inactive,,,
